# Experimental data reported in PubChem BioAssay (Tox21).
# “And” between values parts separate entries of the source, which are not always exact repeats. Equal values may be shown once. More than one record can exist for a structure, and the calls need not agree. The source made the active and inactive calls. A call without a number means that no potency is given here. Unless noted, calls follow the shape of the dose curve; as a rule, active = well fitted curve in the direction sought with a large enough effect in the repeat runs; inconclusive = weak or mixed curves; inactive = no such curve, though single readings can be large; an effect the other way counts as inactive or inconclusive.
# Key:
# [1] = qHTS assay to identify small molecule antagonists of the glucocorticoid receptor (GR) signaling pathway - cell viability counter screen (AID 720693); also: nearly all actives have a fitted effect of over 55% in size; also: potency is read from the fitted curve at half-maximal effect
# [2] = qHTS assay for identifying genotoxic compounds that show differential cytotoxicity against isogenic chicken DT40 cell lines with known DNA damage response pathways - Rev3 mutant cell line (AID 743014); also: nearly all actives have a fitted effect of over 55% in size; also: potency is read from the fitted curve at half-maximal effect
# [3] = qHTS assay for identifying genotoxic compounds that show differential cytotoxicity against isogenic chicken DT40 cell lines with known DNA damage response pathways - Rad54/Ku70 mutant cell line (AID 743015); also: nearly all actives have a fitted effect of over 60% in size; also: potency is read from the fitted curve at half-maximal effect
# [4] = qHTS assay to identify small molecule antagonists of the androgen receptor (AR) signaling pathway - cell viability counter screen (AID 743033; also: nearly all actives have a fitted effect of over 45% in size; also: potency is read from the fitted curve at half-maximal effect)
# [5] = qHTS assay to identify small molecule antagonists of the androgen receptor (AR) signaling pathway using the MDA cell line - cell viability counter screen (AID 743041; also: nearly all actives have a fitted effect of over 45% in size; also: potency is read from the fitted curve at half-maximal effect)
# Outline: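 Using the breast carcinoma line MDA-kb2 AR-luc, test chemicals were co-incubated with R1881 for 16 h; CellTiter-Fluor reagent, added at 15.5 h, provided a fluorescence measure of live cells.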
# [6] = qHTS assay to identify small molecule antagonists of the thyroid receptor (TR) signaling pathway - cell viability counter screen (AID 743064); also: nearly all actives have a fitted effect of over 50% in size; also: potency is read from the fitted curve at half-maximal effect
# Outline: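 Plate GH3.TRE-Luc cells; incubate 4 h at 37 °C; add compound, then T3 to 1 nM final; incubate 23.5 h; add CellTiter-Fluor; incubate 30 min at 37 °C, 5% CO2; read fluorescence.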
# [7] = system: thyroid hormone receptor (rat, GH3 cells); assay: qHTS assay to identify small molecule agonists of the thyroid receptor (TR) signaling pathway (AID 743066; calls by dose curve)
# [8] = qHTS assay to identify small molecule antagonists of the estrogen receptor alpha (ER-alpha) signaling pathway - cell viability counter screen (AID 743074; calls by dose curve; also: nearly all actives have a fitted effect of over 45% in size; also: potency is read from the fitted curve at half-maximal effect)
# [9] = qHTS assay to identify small molecule antagonists of the estrogen receptor alpha (ER-alpha) signaling pathway using the BG1 cell line - cell viability counter screen (AID 743081);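 also: compound given together with 17beta-estradiol as the ER stimulus; nearly all actives have a fitted effect of over 45% in size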; also: potency is read from the fitted curve at half-maximal effect
# [10] = molecular target: Aromatase (Homo sapiens) (UniProt P11511); assay: qHTS assay to identify aromatase inhibitors (AID 743083); also: nearly all actives have a fitted effect of over 55% in size; also: potency is read from the fitted curve at half-maximal effect
# [11] = molecular target: Androgen receptor (Homo sapiens) (UniProt P10275); assay: qHTS assay to identify small molecule antagonists of the androgen receptor (AR) signaling pathway using the MDA cell line (AID 743042; also: nearly all actives have a fitted effect of over 55% in size)
# Outline: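 Antagonist mode: compounds plus R1881 agonist added to MDA-kb2 AR-luc cells, incubated 16 h at 37C. Luciferase reporter luminescence quantified, with multiplexed CellTiter-Fluor readout for cell viability.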
# [12] = qHTS assay to identify small molecule antagonists of the thyroid receptor (TR) signaling pathway (AID 743065); also: nearly all actives have a fitted effect of over 55% in size; also: potency is read from the fitted curve at half-maximal effect
# Outline: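 Antagonism measured as loss of luciferase signal in GH3 cells stably carrying a TRE-luciferase reporter, co-treated with compound and T3 (1 nM final) for 23.5 h at 37 C. Viability was read in the same well by CellTiter-Fluor.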
# [13] = molecular target: Estrogen receptor (Homo sapiens) (UniProt P03372); assay: qHTS assay to identify small molecule antagonists of the estrogen receptor alpha (ER-alpha) signaling pathway (AID 743069; active = well fitted curve in the direction sought with a large enough effect in the signal ratio in the repeat runs, not every such curve was filed as active; inconclusive = weak or mixed curves, or effect the other way; inactive = no such curve, though single readings can be large or run the other way; the % refers to the signal ratio)
# Outline: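 Fluorescence intensity from a beta-lactamase FRET substrate served as the read-out. Cells: HEK293 with stably integrated ER-alpha-UAS-bla reporter. Agonist 17beta-estradiol was co-added with compounds; incubation 18 hr at 37C, substrate 2 hr at room temperature.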
# [14] = molecular target: Estrogen receptor (Homo sapiens) (UniProt P03372); assay: qHTS assay to identify small molecule agonists of the estrogen receptor alpha (ER-alpha) signaling pathway (AID 743075; calls by dose curve; also: potency is read from the fitted curve at half-maximal effect)
# [15] = molecular target: Estrogen receptor (Homo sapiens) (UniProt P03372); assay: qHTS assay to identify small molecule agonists of the estrogen receptor alpha (ER-alpha) signaling pathway using the BG1 cell line (AID 743079); also: nearly all actives have a fitted effect of over 20% in size; also: potency is read from the fitted curve at half-maximal effect
# [16] = qHTS assay to identify small molecule antagonists of the estrogen receptor alpha (ER-alpha) signaling pathway using the BG1 cell line (AID 743080; calls by dose curve; also: nearly all actives have a fitted effect of over 25% in size; also: potency is read from the fitted curve at half-maximal effect)
# Outline: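 Antagonist mode: compounds in DMSO were pinned onto BG1-Luc-4E2 cells alongside 17beta-estradiol agonist, incubated 21.5 h, and ERE-driven luciferase measured with ONE-Glo. Cytotoxicity was multiplexed using CellTiter-Fluor fluorescence.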
# Sequence of Aromatase (Homo sapiens) (P11511 whole entry, looked up): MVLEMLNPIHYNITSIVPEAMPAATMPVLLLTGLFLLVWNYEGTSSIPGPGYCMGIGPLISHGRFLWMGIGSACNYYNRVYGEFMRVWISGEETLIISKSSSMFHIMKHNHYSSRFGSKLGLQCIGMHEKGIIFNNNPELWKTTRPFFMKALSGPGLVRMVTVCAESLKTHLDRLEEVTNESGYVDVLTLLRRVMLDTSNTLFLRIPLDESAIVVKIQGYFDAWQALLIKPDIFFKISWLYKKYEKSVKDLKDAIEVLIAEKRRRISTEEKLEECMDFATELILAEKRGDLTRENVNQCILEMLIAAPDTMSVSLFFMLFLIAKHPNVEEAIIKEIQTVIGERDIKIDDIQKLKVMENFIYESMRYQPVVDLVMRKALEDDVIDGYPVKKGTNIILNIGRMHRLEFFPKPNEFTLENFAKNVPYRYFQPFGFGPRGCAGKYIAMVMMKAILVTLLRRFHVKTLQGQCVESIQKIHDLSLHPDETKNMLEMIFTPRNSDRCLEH
# Sequence of Estrogen receptor (Homo sapiens) (P03372 whole entry, looked up): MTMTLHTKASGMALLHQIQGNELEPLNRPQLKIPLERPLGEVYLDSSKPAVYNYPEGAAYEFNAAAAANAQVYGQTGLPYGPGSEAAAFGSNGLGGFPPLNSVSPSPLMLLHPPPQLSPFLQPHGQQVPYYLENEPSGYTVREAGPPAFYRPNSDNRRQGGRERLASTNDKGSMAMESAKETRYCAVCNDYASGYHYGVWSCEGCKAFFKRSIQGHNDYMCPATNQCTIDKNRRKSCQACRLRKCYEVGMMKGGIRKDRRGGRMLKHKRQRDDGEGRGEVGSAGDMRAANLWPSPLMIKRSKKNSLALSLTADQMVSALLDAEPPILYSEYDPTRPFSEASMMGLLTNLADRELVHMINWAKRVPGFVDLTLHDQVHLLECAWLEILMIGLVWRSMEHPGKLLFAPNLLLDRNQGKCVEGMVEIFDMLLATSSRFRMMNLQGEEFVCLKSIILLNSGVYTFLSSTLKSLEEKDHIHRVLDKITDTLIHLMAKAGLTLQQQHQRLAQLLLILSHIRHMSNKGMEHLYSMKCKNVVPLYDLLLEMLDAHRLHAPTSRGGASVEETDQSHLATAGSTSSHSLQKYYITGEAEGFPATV
# Sequence of Androgen receptor (Homo sapiens) (P10275 whole entry, looked up): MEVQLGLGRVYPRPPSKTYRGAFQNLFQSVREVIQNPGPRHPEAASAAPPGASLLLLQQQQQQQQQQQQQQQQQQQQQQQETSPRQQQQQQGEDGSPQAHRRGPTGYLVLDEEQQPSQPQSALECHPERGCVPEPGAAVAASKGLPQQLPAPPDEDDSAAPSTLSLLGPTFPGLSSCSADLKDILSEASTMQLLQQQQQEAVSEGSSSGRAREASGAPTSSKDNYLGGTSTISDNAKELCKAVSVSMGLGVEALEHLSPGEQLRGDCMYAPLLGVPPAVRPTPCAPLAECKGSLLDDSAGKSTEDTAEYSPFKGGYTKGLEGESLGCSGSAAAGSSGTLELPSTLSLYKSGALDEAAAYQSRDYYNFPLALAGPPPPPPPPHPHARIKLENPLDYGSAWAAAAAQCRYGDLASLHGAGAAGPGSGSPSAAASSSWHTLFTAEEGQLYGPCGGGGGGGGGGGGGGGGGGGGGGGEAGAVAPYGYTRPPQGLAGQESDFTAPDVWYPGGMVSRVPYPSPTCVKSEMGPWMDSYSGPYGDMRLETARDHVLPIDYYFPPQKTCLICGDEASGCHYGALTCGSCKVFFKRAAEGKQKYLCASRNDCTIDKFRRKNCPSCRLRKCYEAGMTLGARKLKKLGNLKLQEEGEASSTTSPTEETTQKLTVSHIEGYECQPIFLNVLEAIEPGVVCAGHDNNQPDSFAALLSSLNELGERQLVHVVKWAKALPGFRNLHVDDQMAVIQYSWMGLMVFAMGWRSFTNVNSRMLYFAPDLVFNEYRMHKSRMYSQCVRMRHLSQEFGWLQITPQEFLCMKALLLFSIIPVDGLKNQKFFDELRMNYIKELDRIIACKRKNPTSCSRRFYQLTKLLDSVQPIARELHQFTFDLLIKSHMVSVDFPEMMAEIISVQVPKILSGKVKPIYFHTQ
SMILES,Potency [1],Potency [2],Potency [3],Potency [4],Potency [5],Potency [6],Potency [7],Potency [8],Potency [9],Potency [10],Potency [11],Potency [12],Potency [13],Potency [14],Potency [15],Potency [16]
CC(C)(C)c1ccccc1O,inactive,61.1 µM (active),inactive,inactive,inactive,inactive,inactive,inactive,inactive,inactive,,,,,,
c1ccc(NNc2ccccc2)cc1,inactive,24.3 µM (active),inactive and 27.3 µM (active),inactive,inactive,inactive,inactive,inactive,inactive,,,,,,,
Nc1ccc(Cl)cc1N,,,42.3 µM (active),,inactive,42 µM (active),inactive,inactive,inactive,inactive,inactive,24.3 µM (active),,,,
C#C[C@]1(O)CC[C@H]2[C@@H]3CCC4=CC(=O)CC[C@]4(C)[C@H]3CC[C@@]21C,inactive,inactive,inactive,inactive,inactive,inactive,inactive,inactive,inactive,inactive,,6.86 µM (active),,,,
COP(=S)(OC)Oc1ccc([N+](=O)[O-])cc1,inactive,,,inactive,inactive,inactive,inactive,inactive,inactive,inactive,,inactive,inactive,inactive,48.6 µM (active) and inactive,inactive
C#CCOS(=O)OC1CCCCC1Oc1ccc(C(C)(C)C)cc1 (configuration not stated),21.9 µM (active),3.86 µM (active) and 2.17 µM (active),4.33 µM (active) and 2.43 µM (active),174 nM (active) and 1.74 µM (active),4.33 µM (active),6.86 µM (active),inactive,,27.3 µM (active),15.4 µM (active) and 6.86 µM (active),,,,inactive and 2.75 µM [inconclusive] (active),,9.7 µM (active)
c1ccc(P(c2ccccc2)c2ccccc2)cc1,inactive,12.4 µM (active) and 61.1 µM (active),19.7 µM (active) and 54.5 µM (active),inactive,inactive,inactive,inactive,inactive,inactive,inactive,,,inactive,inactive,inactive,inactive
CC(C)N(C(=O)SCC(Cl)=C(Cl)Cl)C(C)C,inactive,inactive and 54.5 µM (active),inactive and 30.6 µM (active),inactive,inactive,47.9 µM (active),inactive,inactive,inactive,,,,,,,
O=C(CCl)c1ccccc1,inactive,54.5 µM (active),61.1 µM (active),inactive,inactive,inactive and 68.6 µM (active),inactive,inactive,inactive,inactive,,,,,,
CCN(CC)N=O,inactive,inactive,inactive,inactive,inactive,inactive,inactive,inactive,inactive,inactive,,,,,,
Nc1ccc(Cl)c(Cl)c1,inactive,inactive,inactive,inactive,inactive,inactive,inactive,inactive,inactive,inactive,,inactive,,,,
Cc1c(COC(=O)[C@@H]2[C@H](/C=C(\Cl)C(F)(F)F)C2(C)C)cccc1-c1ccccc1,inactive,inactive,inactive,inactive,inactive,,inactive,26.9 µM (active),inactive,inactive,,15 µM (active) and 15.3 µM (active),inactive,inactive,inactive,
C=CC(=O)OCCO,inactive,inactive,inactive and 43.3 µM (active),inactive,inactive,inactive,inactive,inactive,inactive,,,,,,,
CNC(=O)Oc1cccc2c1OC(C)(C)O2,inactive,inactive,inactive,inactive,inactive,inactive,,inactive,inactive,inactive,,,,inactive,inactive,inactive
O=c1oc2ccccc2c(O)c1C(CC(O)c1ccc(-c2ccc(Br)cc2)cc1)c1ccccc1 (configuration not stated),23.9 µM (active) and 46.3 µM (active),inactive,,inactive,inactive,,inactive,inactive,inactive,inactive,,,,inactive,inactive,inactive
